Compound activity from PubChem BioAssay.
FLuc modulator = inhibits or activates purified firefly luciferase, miR-21 counter-screen | AID 588342 | P08659 | purified FLuc, Km substrates, luminescence inhibition | Potency, µM (series often up to 57.5 µM), inactives show top-dose activity change, negative = inhibition, usual class: inhibitors | 6.9% of 360,000 active;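 note: plate controls were vehicle for no effect and reference inhibitor for full effect; nearly all actives have a fitted effect of over 55% in size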
Target sequence (P08659 whole entry, looked up): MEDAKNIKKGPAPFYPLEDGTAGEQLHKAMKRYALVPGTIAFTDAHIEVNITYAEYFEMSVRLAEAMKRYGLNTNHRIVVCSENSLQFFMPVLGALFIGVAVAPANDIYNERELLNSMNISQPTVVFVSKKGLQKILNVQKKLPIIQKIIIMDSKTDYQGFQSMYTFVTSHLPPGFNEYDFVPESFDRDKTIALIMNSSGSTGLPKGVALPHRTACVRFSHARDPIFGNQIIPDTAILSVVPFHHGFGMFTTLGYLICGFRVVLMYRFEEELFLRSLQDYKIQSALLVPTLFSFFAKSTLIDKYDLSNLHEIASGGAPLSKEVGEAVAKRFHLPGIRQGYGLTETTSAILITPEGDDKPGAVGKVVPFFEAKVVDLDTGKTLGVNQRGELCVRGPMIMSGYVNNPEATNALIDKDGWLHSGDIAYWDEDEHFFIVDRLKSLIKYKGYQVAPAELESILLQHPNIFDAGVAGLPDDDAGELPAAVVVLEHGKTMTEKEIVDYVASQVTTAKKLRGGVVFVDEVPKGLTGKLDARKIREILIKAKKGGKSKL
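Purified P. pyralis luciferase (10nM final) with 10uM D-luciferin and 10uM ATP (Km levels) in 50mM Tris acetate pH 7.5, 10mM Mg acetate, 0.01% Tween-20, 0.05% BSA; qHTS 6-point titration, ~60 µM downward; luminescence read.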
Luc counter = Kinase-Glo luciferase inhibition (counter-screen); Potency, µM (top dose mostly 38.3 µM), inactives show at the highest dose activity change, negative = inhibition, usual class: inhibitors; Q27757; AID 1379; 0.28% of 200,000 active; Kinase-Glo luciferase, ATP luminescence, 8 min; note: % is set by controls: 0 for no effect and ±100 for the full control effect; nearly all actives have a fitted effect of over 60% in size
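Light output from Kinase-Glo luciferase with luciferin and 10 uM ATP in 50 mM imidazole pH 7.2, KCl, MgCl2, Tween 20, BSA; compound pin-delivered, 8-min ambient incubation, then luminescence read.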
Rab9 promoter act = Rab9 promoter activation; Huh7 Rab9 promoter-luciferase reporter, luminescence, 24 h; Potency, µM (titrated, usually from 9.22 µM), for inactives: top-dose activation, negative = inhibition, actives largely listed as activators; 2.8% of 320,000 active; note: % of control where 0% means no effect; nearly all actives have a fitted effect of over 60% in size
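Cell-based reporter: Huh7 stable for Rab9 promoter-driven luciferase, plated in reduced-serum medium with 10% FBS at 1500 cells/well, compound-treated 24 h at 37 °C, luminescence read after 10 min reagent.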
ELG1 genotoxic = genotoxicity induction in ELG1-luciferase HEK293T cells; HEK293T ELG1-luciferase reporter, luminescence, 16 h; Potency, µM (highest dose often 46 µM), without a hit: at the highest dose activity change, positive = activation, usual class: activators; AID 504466; 1.3% of 330,000 active; note: % of control where 0% means no effect; nearly all actives have a fitted effect of over 60% in size
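16 hr compound incubation (37 °C, 5% CO2) of HEK293T cells carrying luciferase-tagged ELG1; luciferase then measured by ONE-Glo luminescence after 30 min at RT.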
SMN2 splice enh = enhancers of SMN2 splice variant expression; 2.8% of 210,000 active; Potency, µM (top dose mostly 46.1 µM), inactives show top-dose activity change, positive = activation, most hits filed as activators; AID 1458; HEK293 SMN2-luciferase splicing reporter, luminescence, 30-36 h; note: % of control where 0% means no effect; nearly all actives have a fitted effect of over 55% in size
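qHTS luciferase splicing reporter: luminescence rises when SMN2 exon 7 is included in transfected HEK293 cells. Compound exposure lasted 30-36 h at 37C, with 4.5 mM final sodium butyrate as control, followed by a ONE-Glo read.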
NPC1 promoter act = activates the NPC1 promoter; Huh7 NPC1 promoter luciferase reporter, 24 h; Potency, µM (doses to about 9.22 µM), for the others: at the highest dose activation, most hits filed as activators; 2.4% of 320,000 active; note: % of control where 0% means no effect; nearly all actives have a fitted effect of over 60% in size
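In 1536-well qHTS, Huh7 cells harboring an NPC1 promoter–luciferase construct received compound for 24 h; activation was quantified by luminescence following luciferase reagent addition.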
Active calls of the source: *; ? = inconclusive; . = no result given. Rows were chosen to be rich in hits. Some 7.5% of all compounds tested hit in one or more screens of this group. Calls come from the whole dose curve; as a rule, active = well fitted curve in the direction sought with a large enough effect; inconclusive = small, poorly fitted or top-dose-only effect, or another doubt; inactive = no such curve, though single readings can be large; an effect the other way counts as inactive or inconclusive. Potency is the fitted concentration of half-maximal effect.

SMILES | FLuc modulator | Luc counter | Rab9 promoter act | ELG1 genotoxic | SMN2 splice enh | NPC1 promoter act
CCOc1ccc(NC(=O)c2cc3ccccc3cc2O)cc1 | 0.76µM* | . | 2.8µM* | ? | . | ?
CCn1c(-c2sc(-c3ccccc3)nc2C)n[nH]c1=S | -9% | -2% | -2% | 0% | 5% | 2%
COC(=O)c1cccc(NC(=O)/C=C/c2ccc([N+](=O)[O-])cc2)c1 | 2.4µM* | -2% | 2% | -4% | -10% | 8%
CN(C)C(=O)c1ccc(COc2ccccc2Br)o1 | 19µM* | -4% | ? | 21µM* | 8.9µM* | ?
O=C(O)CCn1cc(C2CC(c3ccccc3)=NN2c2ccccc2)c(-c2ccccc2)n1 (configuration not stated) | 19µM* | -1% | 10% | -2% | 0% | -1%
Cc1ccc(Cc2c(C)nc3nc(SCC(=O)NC4CCC(C)CC4)nn3c2C)cc1 (configuration not stated) | -17% | . | . | . | . | .
COc1ccc(COC(=O)Oc2ccc(CNC(C)=O)cc2OC)c([N+](=O)[O-])c1 | 13µM* | . | -2% | 0% | . | -4%
O=C(c1ccc(F)cc1)N1CCC(c2nc3ccccc3s2)CC1 | -10% | . | . | . | . | .
CCn1nnnc1SCC(=O)c1ccc(NC(C)=O)cc1 | -12% | -4% | 26% | 6% | -6% | 2%
CCC(C)c1ccc(Nc2ncccc2C#N)cc1 (configuration not stated) | 21µM* | -6% | ? | ? | ? | ?
O=C(Nc1ccc(Nc2ccccc2)cc1)c1ccc(F)cc1 | 19µM* | . | 12% | 3% | . | 16%
COc1ccc2nc(NC(=O)Cc3cccs3)sc2c1 | 12µM* | -4% | 2.8µM* | 6.5µM* | 10% | 2.8µM*
Cc1ccc(NC(=O)c2sc3nc4n(c(=O)c3c2C)CCCCC4)c(Br)c1 | 3% | . | . | . | . | .
CCC(C)(C)c1ccc(Oc2ccc(N)cc2)cc1 | ? | 5% | -53% | -11% | -19% | -44%
Cc1sc(C(=O)Nc2ccc3ccccc3c2)cc1CC(=O)O | 9.5µM* | -2% | ? | 15% | ? | ?
Cc1ccc(C(=O)Nc2sc3c(c2C(=O)O)CCC(C)C3)o1 (configuration not stated) | . | . | . | 1% | . | .
CCC(=O)Nc1cccc(-c2ccc(N3CCCCC3)nn2)c1 | 0.54µM* | . | 0.45µM* | 2.3µM* | . | 0.56µM*
COc1ccc(C(=O)CC(=O)c2ccccc2O)cc1 | 12µM* | . | 25% | ? | . | ?
Cc1ccccc1C(=O)Nc1ccc(C(=O)N/N=C/c2ccccn2)cc1 | -4% | . | 0% | 0% | . | -3%
CC(=O)Nc1ccc(OS(=O)(=O)c2ccccc2C)cc1 | 0% | -3% | 15% | 3% | . | 0%
COc1ccccc1CNC(=O)C(=O)c1cn(CC(=O)N2CCOCC2)c2ccccc12 | ? | . | 12% | 4% | . | -1%
C/C(=N/OC(=O)c1ccc(C)cc1)c1cccs1 | 0.076µM* | 13µM* | 2% | 1% | 11% | -1%
COc1ccc(-c2cc(C(=O)NCCc3ccc(OC)c(OC)c3)c3c(-c4ccc(F)cc4)[nH]nc3n2)cc1 | 0% | . | . | . | . | .
COc1ccc(-n2c(C)cc(/C=C3\SC(=O)NC3=O)c2C)cc1 | 12µM* | . | ? | ? | . | ?
O/N=C/c1ccc(OCc2ccccc2)c(Cl)c1 | 4.8µM* | 0% | 3.5µM* | 16µM* | 11µM* | ?
SMILES | FLuc modulator | Luc counter | Rab9 promoter act | ELG1 genotoxic | SMN2 splice enh | NPC1 promoter act
CCN(CC)CCCNC(=O)Cn1nc(C)n2c(cc3sccc32)c1=O | -5% | . | . | . | -6% | .
COc1ccccc1/C=N/NC(=Nc1ccc(C)cc1)c1nc2ccccc2s1 | 17µM* | -8% | 16% | ? | -27% | 6%
CCN1CCN(c2nc(C)nc3c2sc(=S)n3C)CC1 | -17% | 3% | -6% | 3% | -1% | -2%
Cn1c(CCNC(=O)c2ccccc2)nc2cc(NC(=O)c3ccco3)ccc21 | ? | -2% | 28% | ? | 27% | 21%
COc1ccccc1C(=O)COC(=O)c1ccc(N(C)C)cc1 | 5.4µM* | -4% | 3.5µM* | ? | 22µM* | 3.2µM*
O=C(Nc1ccc2c(c1)OCCO2)c1ccc(Cl)c(S(=O)(=O)N2CCOCC2)c1 | ? | -3% | 8% | -3% | -38% | 5%
CC(C)(C)c1ccc(C(=O)NC(=S)N2CCOCC2)cc1 | 9.5µM* | . | 2.2µM* | 8.2µM* | . | 2.2µM*
Cc1ccc2oc(=O)c3cnn(CC(=O)Nc4cccc(C(F)(F)F)c4)c3c2c1 | 1% | . | . | . | 3% | .
COc1ccc(-c2cc3nc(C)c(CCC(=O)Nc4ccc(F)cc4F)c(C)n3n2)c(OC)c1 | -15% | . | . | . | 0% | .
CN(C)/C=C/C(=O)c1cnc(-c2ccccc2)s1 | 11µM* | -5% | 1.4µM* | ? | 11µM* | 2µM*
CC(=O)Nc1ccc(Nc2nc(-c3cc4ccccc4oc3=O)cs2)cc1 | 5.4µM* | . | ? | ? | . | ?
Cc1ccc(S(=O)(=O)N2CCC(c3ccncc3)CC2)c(C)c1 | -6% | . | . | . | . | .
COc1ccc2oc(=N)c(C(=O)Nc3ccc(Cl)cc3)cc2c1 | -10% | . | 26% | 1% | . | ?
CCOC(=O)c1sc(Nc2ccccc2Cl)nc1C | 15µM* | . | ? | ? | . | ?
CCCOc1ccc(/C=N/Nc2ccc(C(=O)O)cc2)c(OCCC)c1 | 5.4µM* | 0% | ? | ? | -8% | 8%
O=C(NC1CCCCCC1)C(=S)NCc1ccccc1 | 21µM* | 4% | ? | 14% | 25% | 14%
Cn1c(=O)c2ncn(CC(=O)Nc3ccc(N4CCOCC4)cc3)c2n(C)c1=O | 0% | -5% | -2% | 1% | -5% | 0%
O=C(Nc1nc2ccccc2[nH]1)c1cccc(Cl)c1 | 2.1µM* | . | 0.71µM* | 16µM* | . | 1µM*
Cc1nn2c(nc1=O)SCC(c1ccccc1)=N2 | 3% | -1% | 3.5µM* | ? | ? | 2.2µM*
O=S(=O)(c1ccccc1)c1nc(-c2ccccc2F)oc1N1CCOCC1 | -15% | . | . | . | 1% | .
COC(=O)c1ccccc1NC(=O)c1c(C)oc2ncn(C)c(=O)c12 | -5% | . | . | . | -1% | .
Cc1c(Cl)ccc2sc(NC(=O)c3ccco3)nc12 | 5.4µM* | . | 4µM* | ? | . | 2.8µM*
O=C(NNC(=O)c1ccccc1O)c1ccc(Br)cc1 | 12µM* | . | ? | 26% | . | ?
